# Assay results as given in PubChem BioAssay.
# “And” between values parts separate entries of the source, which are not always exact repeats. Equal entries are not always repeated. For part of these data: Entries with a potency or affinity are not part of this list. The source made the active and inactive calls.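 The calls were made as follows, unless noted: active = at least 20% inhibition of 6-phosphogluconate dehydrogenase activity; inactive = the rest.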
# Tests used:
# [1] = blockers of polyQ-driven CASP3 activation – cell-based (AID 1583); settings: polyglutamine-induced caspase-3 activation, cell assay; stronger effect = higher value;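 tested at 10 µM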
# [2] = yeast 75Q aggregation reduction – 75Q-TubU reporter (AID 1593); settings: Yeast 75Q polyglutamine aggregation reporter
# [3] = restoration of touch response, mutant HTT neurons – whole organism, C. elegans mechanosensory neurons, N-terminal huntingtin (AID 1599); settings: C. elegans polyQ-huntingtin mechanosensory neurons, stronger effect = higher value
# [4] = blockers of cytochrome c efflux from mitochondria – biochemical, purified mitochondria (AID 1603); settings: stronger effect = lower value;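 also: mouse liver mitochondria challenged with calcium chloride; signal normalized to the plate average as 100%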
# [5] = polyglutamine aggregate formation blockers (AID 1604); settings: polyglutamine-induced protein aggregation inhibition assay; stronger effect = higher value; tested at 2.5 µM
# [6] = glutamate transport activators, MN-1 cells, MN-1 cell line (AID 1612); settings: MN-1 motor neuron cells, stronger effect = higher value;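 also: tested at 1 µM final; 0% = mean of DMSO vehicle wells on each plate; positive means more glutamate uptake than control and negative means less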
# [7] = GFP-Q80 aggregate reduction, neuronal-like cells, cell-based, NGF-treated PC12, GFPQ80 (AID 1614); settings: PC12 NGF-treated GFP-polyQ80 inclusion reduction;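 also: lower means fewer inclusions and 0 means no inclusions at all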
# [8] = 75Q-TubH aggregate inhibition, S. cerevisiae, yeast (AID 1616); settings: S. cerevisiae 75Q-TubH polyglutamine aggregation suppression; stronger effect = higher value
# [9] = biological target: 6-phosphogluconate dehydrogenase, decarboxylating (Homo sapiens) (UniProt P52209); experiment: inhibition of human phosphogluconate dehydrogenase – biochemical, recombinant enzyme, NADPH absorbance, primary screen (AID 1159550); settings: recombinant 6PGD, NADPH absorbance 341 nm; at 10 µM; stronger effect = higher value
# Chain of 6-phosphogluconate dehydrogenase, decarboxylating (Homo sapiens) (P52209 whole entry, looked up): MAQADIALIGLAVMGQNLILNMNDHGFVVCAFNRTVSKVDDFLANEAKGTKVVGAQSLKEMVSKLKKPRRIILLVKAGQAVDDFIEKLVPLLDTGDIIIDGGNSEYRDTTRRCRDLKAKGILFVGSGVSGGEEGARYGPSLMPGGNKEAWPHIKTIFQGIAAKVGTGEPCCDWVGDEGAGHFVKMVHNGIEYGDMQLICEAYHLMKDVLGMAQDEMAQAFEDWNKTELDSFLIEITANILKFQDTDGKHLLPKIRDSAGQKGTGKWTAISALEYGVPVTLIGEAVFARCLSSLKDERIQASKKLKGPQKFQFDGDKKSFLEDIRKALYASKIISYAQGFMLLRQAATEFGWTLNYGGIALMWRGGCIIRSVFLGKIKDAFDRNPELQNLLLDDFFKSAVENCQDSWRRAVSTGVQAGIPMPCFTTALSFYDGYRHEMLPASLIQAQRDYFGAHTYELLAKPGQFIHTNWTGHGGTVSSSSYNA
# [10] = EMT-state selective cytotoxicity in co-culture – imaging, PC-3E GFP, TEM4-18 mCherry, primary screen (AID 1345086;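 active = compounds killing one labelled cell type while sparing the other, by normalised counts and ratio limits, not self-fluorescent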;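 as to all read-outs here: cells exposed to compound for 72 h before imaging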;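 as to red/green cell ratio (normalised): normalised mesenchymal count divided by normalised epithelial count so high means epithelial killing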); settings: PC-3E GFP / TEM4-18 mCherry co-culture, imaging cell counts, at 1 µM; for red/green cell ratio (normalised): actives lie on both sides
# [11] = biological target: Mitogen-activated protein kinase 7 (Homo sapiens) (UniProt Q13164); experiment: Gal4-ERK5 driven luciferase induction – cell-based, HTS, primary screen (AID 1508626;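 active = luciferase signal above three times the same-plate solvent-only control wells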;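 also: luciferase driven by Gal4-ERK5 fusion binding five Gal4 sites before minimal TATA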); settings: HeLa Gal4-ERK5 transactivation, 18 h, at 5 µM, stronger effect = higher value
# Chain of Mitogen-activated protein kinase 7 (Homo sapiens) (Q13164 whole entry, looked up, the tested form may be a part): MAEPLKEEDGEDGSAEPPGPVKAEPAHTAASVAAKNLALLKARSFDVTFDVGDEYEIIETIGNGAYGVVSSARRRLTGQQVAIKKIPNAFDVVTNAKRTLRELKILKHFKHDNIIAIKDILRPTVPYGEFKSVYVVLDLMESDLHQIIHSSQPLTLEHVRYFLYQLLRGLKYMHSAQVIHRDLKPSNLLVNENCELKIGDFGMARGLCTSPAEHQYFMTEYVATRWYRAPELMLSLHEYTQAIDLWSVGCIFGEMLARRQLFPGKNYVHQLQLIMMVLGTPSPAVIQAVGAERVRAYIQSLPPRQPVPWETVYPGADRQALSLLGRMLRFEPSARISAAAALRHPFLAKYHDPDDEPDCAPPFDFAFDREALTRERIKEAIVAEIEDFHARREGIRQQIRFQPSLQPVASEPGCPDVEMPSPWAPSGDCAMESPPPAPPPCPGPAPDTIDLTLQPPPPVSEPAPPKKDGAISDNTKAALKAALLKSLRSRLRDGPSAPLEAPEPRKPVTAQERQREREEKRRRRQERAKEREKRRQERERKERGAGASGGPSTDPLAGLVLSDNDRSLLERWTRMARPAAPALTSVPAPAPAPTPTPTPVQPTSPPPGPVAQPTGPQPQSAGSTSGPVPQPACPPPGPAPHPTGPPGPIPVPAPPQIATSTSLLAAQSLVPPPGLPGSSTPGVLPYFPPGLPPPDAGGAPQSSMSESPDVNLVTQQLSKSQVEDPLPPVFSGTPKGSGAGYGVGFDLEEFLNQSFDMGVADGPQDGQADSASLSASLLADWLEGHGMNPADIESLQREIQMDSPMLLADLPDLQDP
# [12] = test system: Aerobactin synthetase IucA (Klebsiella pneumoniae hvKP1); experiment: IucA enzyme inhibition, primary screen, biochemical, Spectrum library (AID 1346200; call rule not given here;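 also: 100% = wells without compound and 0% = wells lacking enzyme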); settings: malachite green pyrophosphate, A620, at 8 µM, stronger effect = lower value
# [13] = P. berghei load reduction in hepatocytes – cell-based, HepG2, luciferase luminescence, HepG2 viability, primary screen (AID 624349; in the data active = parasite load remaining mostly below about 12%, no sharp cut-off; inactive = mostly above about 10%;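 also: 100% = mean of DMSO negative control wells on the same plate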); settings: P. berghei liver stage in HepG2, luciferase luminescence, concentration not given here; parasite load remaining: stronger effect = lower value; viability: measured here: HepG2 viability without parasites
# [14] = viability loss with induced miR-34 in A549 – imaging, A549 dox-inducible miR-34, nuclei and caspase counts, primary screen (AID 1347080;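 active = compounds whose cell count with miR-34 switched on is under 0.7 times the count with it off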); settings: A549 miR-34 inducible, Hoechst nuclei count, 48 h
# [15] = biological target: NAD(+) hydrolase SARM1 (Homo sapiens) (UniProt Q6SZW1); experiment: blocking NAD cleavage by SARM1 SAM-TIR – cell lysate, NAD-Glo luminescence (AID 1508614;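 active = compound whose remaining NAD level is above about 45 nM, limit read from the data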;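 also: higher remaining NAD means stronger inhibition of SARM1 NADase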); settings: SAM-TIR HEK293T lysate NADase, at 1 µM, stronger effect = higher value
# Chain of NAD(+) hydrolase SARM1 (Homo sapiens) (Q6SZW1 whole entry, looked up): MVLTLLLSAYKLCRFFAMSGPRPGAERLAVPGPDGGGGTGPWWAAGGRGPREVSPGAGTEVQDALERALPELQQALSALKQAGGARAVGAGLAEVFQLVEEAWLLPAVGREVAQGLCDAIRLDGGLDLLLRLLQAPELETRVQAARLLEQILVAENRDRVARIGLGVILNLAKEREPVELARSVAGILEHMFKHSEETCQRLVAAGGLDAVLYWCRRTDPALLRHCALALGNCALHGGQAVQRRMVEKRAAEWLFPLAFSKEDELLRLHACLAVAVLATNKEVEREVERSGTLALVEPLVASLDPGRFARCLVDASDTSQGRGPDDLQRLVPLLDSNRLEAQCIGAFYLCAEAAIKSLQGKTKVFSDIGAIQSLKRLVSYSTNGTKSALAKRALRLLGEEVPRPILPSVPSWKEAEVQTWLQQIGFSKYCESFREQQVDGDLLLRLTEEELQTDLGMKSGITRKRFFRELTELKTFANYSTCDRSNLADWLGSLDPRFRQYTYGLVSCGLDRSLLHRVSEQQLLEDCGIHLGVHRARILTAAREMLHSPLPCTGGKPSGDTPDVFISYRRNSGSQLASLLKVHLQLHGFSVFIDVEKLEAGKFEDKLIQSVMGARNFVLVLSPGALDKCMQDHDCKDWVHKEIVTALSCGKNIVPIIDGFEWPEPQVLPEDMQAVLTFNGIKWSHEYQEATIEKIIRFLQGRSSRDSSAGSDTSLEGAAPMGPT
# [16] = galactose survival enhancers in mitochondrial complex I cybrids – cell-based, galactose medium, ATP luminescence, primary screen (AID 1645843;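 active = z-score of at least 1.8 in each of two replicates, scored against plate mean and spread of sample wells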;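 also: positive z means more ATP and so rescue of galactose-driven cybrid death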); settings: complex I mutant cybrid cells, 72 h, stronger effect = higher value
# [17] = test system: Aerobactin synthetase IucA (Klebsiella pneumoniae, hypervirulent); experiment: biochemical IucA inhibition screen of LOPAC library by absorbance (AID 1346212; call rule not given here;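 also: 100% = no compound wells and 0% = no enzyme wells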); settings: IucA enzyme assay, absorbance (OD) readout; stronger effect = lower value;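 tested at 8 µM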
# [18] = measured here: epithelial PC-3E GFP cell survival
# [19] = measured here: mesenchymal TEM4-18 mCherry cell survival
# [20] = measured here: relative caspase fold change +Dox/-Dox
# [21] = measured here: total cells with miR-34 induction, stronger effect = lower value
# [22] = measured here: total cells without miR-34 induction
compound,measurement,setting,value
N#C/C(=C\c1ccc(O)cc1)C(=O)O,inhibition,[1],-8.72%
same,score,[2],1.56
same,rescue above control,[3],-7.23
same,cytochrome c release ratio,[4],0.76
same,inhibition of aggregation,[5],-4.76%
same,glutamate uptake change,[6],12%
same,inclusion score,[7],2
same,aggregation suppression score,[8],1.17
same,inhibition,[9],0.31% (inactive)
same,red/green cell ratio (normalised),[10],0.79 (inactive)
same,normalised cell number,[10]; [18],1.25
same,normalised cell number,[10]; [19],0.99
same,luciferase signal,[11],144 AU (inactive)
N#C/C(=C\c1cccc(O)c1)C(=O)O,inhibition,[1],16.4%
same,score,[2],1.48
same,rescue above control,[3],-1.13
same,cytochrome c release ratio,[4],2.28
same,inhibition of aggregation,[5],58.6%
same,glutamate uptake change,[6],-1.74%
same,inclusion score,[7],2
same,aggregation suppression score,[8],1.54
same,inhibition,[9],11.3% (inactive)
same,red/green cell ratio (normalised),[10],0.88 (inactive)
same,normalised cell number,[10]; [18],1.09
same,normalised cell number,[10]; [19],0.96
same,activity remaining,[12],104% (inactive)
same,luciferase signal,[11],128 AU (inactive)
C=CCc1cc(OC)c2c(c1OC)OCO2,inhibition,[9],-12.9% (inactive)
same,red/green cell ratio (normalised),[10],1.18 (inactive)
same,normalised cell number,[10]; [18],0.73
same,normalised cell number,[10]; [19],0.87
same,luciferase signal,[11],32 AU (inactive)
O=c1cccc2n1CC1CNC[C@H]2C1,parasite load remaining,[13],134% (inactive)
same,viability,[13],104%
same,inhibition,[9],-36.3% (inactive)
same,fold change,"[14]; stronger effect = lower value, cell number ratio, induced over uninduced",0.809 (inactive) and 0.946 (inactive)
same,fold change,[14]; [20],1.71 and 1.27
same,cell count,[14]; [21],8130 and 8990
same,cell count,[14]; [22],10000 and 9510
same,remaining NAD,[15],10 nM (inactive)
same,luciferase signal,[11],60 AU (inactive)
same,z-score,[16],1.16 (inactive)
COc1nc(NC(C)C)nc(NC(C)C)n1,inhibition,[9],-20.6% (inactive)
same,activity remaining,[12],117% (inactive)
CNc1ccc(C(=O)CC(O)CCC(C)C2OC(=O)CC(O)CC(=O)CC(O)CC(O)CC(O)CC(O)CC3(O)CC(O)C(C(=O)OC)C(CC(O[C@@H]4O[C@H](C)[C@@H](O)[C@H](N)[C@@H]4O)/C=C/C=C/C=C/C=C/C=C/C=C/C=C/C2C)O3)cc1 (some centres undefined),parasite load remaining,[13],132% (inactive) and 33.6% (inactive)
same,viability,[13],90% and 101%
same,inhibition,[9],2.08% (inactive)
same,red/green cell ratio (normalised),[10],1.39 (inactive)
same,normalised cell number,[10]; [18],0.82
same,normalised cell number,[10]; [19],1.14
same,fold change,[14]; stronger effect = lower value,0.878 (inactive)
same,fold change,[14]; [20],3.37
same,cell count,[14]; [21],11000
same,cell count,[14]; [22],12500
same,remaining NAD,[15],10 nM (inactive)
C[C@@H]([C@H](O)c1ccccc1)N(C)C,inhibition,[1],-9.65%
same,score,[2],1.49
same,rescue above control,[3],-3.5
same,cytochrome c release ratio,[4],0.95
same,inhibition of aggregation,[5],81%
same,glutamate uptake change,[6],13.8%
same,inclusion score,[7],2
same,aggregation suppression score,[8],1.19
same,inhibition,[9],4.3% (inactive)
same,red/green cell ratio (normalised),[10],0.91 (inactive)
same,normalised cell number,[10]; [18],1.19
same,normalised cell number,[10]; [19],1.09
same,fold change,[14]; stronger effect = lower value,0.94 (inactive)
same,fold change,[14]; [20],0.912
same,cell count,[14]; [21],8870
same,cell count,[14]; [22],9440
same,remaining NAD,[15],10 nM (inactive)
same,luciferase signal,[11],108 AU (inactive)
COC(=O)/C(C)=C\CC12OC(C)(C)C3CC(C=C4C(=O)c5c(OC)c6c(c(CC=C(C)C)c5OC431)OC(C)(CCC=C(C)C)C=C6)C2=O (centres undefined),inhibition,[9],-0.84% (inactive)
same,activity remaining,[12],98.7% (inactive)
C[C@]12CCC3C(CC[C@]4(O)C[C@@H](O)CC[C@]34C=O)[C@@]1(O)CCC2C1=CC(=O)OC1 (some centres undefined),score,[2],1.09
same,rescue above control,[3],6.59
same,cytochrome c release ratio,[4],1.29
same,inhibition of aggregation,[5],62.8%
same,glutamate uptake change,[6],13.8%
same,inclusion score,[7],0
same,aggregation suppression score,[8],1.29
same,inhibition,[9],14.9% (inactive)
same,red/green cell ratio (normalised),[10],0.2 (inactive)
same,normalised cell number,[10]; [18],0.18
same,normalised cell number,[10]; [19],0.04
same,activity remaining,[12],79.3% (inactive)
CNC(=O)CSP(=S)(OC)OC,inhibition,[9],-17.5% (inactive)
same,activity remaining,[12],98.2% (inactive)
O=C1CCO1,inhibition,[1],12.7%
same,score,[2],1.2
same,rescue above control,[3],11.7
same,cytochrome c release ratio,[4],1.11
same,inhibition of aggregation,[5],22.4%
same,glutamate uptake change,[6],5.98%
same,inclusion score,[7],2
same,aggregation suppression score,[8],1.23
same,parasite load remaining,[13],165% (inactive) and 39.1% (inactive)
same,viability,[13],91.2% and 89.3%
same,inhibition,[9],-4.86% (inactive)
same,red/green cell ratio (normalised),[10],1.22 (inactive)
same,normalised cell number,[10]; [18],0.9
same,normalised cell number,[10]; [19],1.09
same,fold change,[14]; stronger effect = lower value,0.872 (inactive)
same,fold change,[14]; [20],2.98
same,cell count,[14]; [21],11800
same,cell count,[14]; [22],13500
same,remaining NAD,[15],10 nM (inactive)
same,luciferase signal,[11],100 AU (inactive)
NCC(N)C(=O)c1ccccc1 (centres undefined),inhibition,[9],-14.8% (inactive)
same,activity remaining,[12],109% (inactive)
COc1c(CC=C(C)C)c2c(c3oc(=O)c(-c4ccc(O)cc4)c(O)c13)C=CC(C)(C)O2,inhibition,[9],-2.87% (inactive)
same,activity remaining,[12],114% (inactive)
O=[N+]([O-])c1cc(O)c(O)c([N+](=O)[O-])c1,inhibition,[1],-6.91%
same,score,[2],1.27
same,rescue above control,[3],-7.14
same,cytochrome c release ratio,[4],0.96
same,inhibition of aggregation,[5],80.3%
same,glutamate uptake change,[6],-10%
same,inclusion score,[7],2
same,aggregation suppression score,[8],1.02
same,inhibition,[9],-7.64% (inactive)
same,activity remaining,[12],110% (inactive)
same,remaining activity,[17],97% (inactive)
same,fold change,[14]; stronger effect = lower value,1.02 (inactive) and 0.929 (inactive)
same,fold change,[14]; [20],1.32 and 0.849
same,cell count,[14]; [21],9880 and 8690
same,cell count,[14]; [22],9680 and 9350
same,z-score,[16],0.815 (inactive) and 1.17 (inactive)
